Screening data: PubChem, SRMLSC
This is a sample that favours compounds with a hit; in the whole collection about 6.3% have one here.
Fluor 339 460: intrinsic fluorescence of library compounds, ex339/em460 – biochemical, MLSMR library, data from DPM-DC assay, artefact control, profiling panel. fluorescence fold increase at 10 µM. 65,000 compounds, 5.5% hits. AID 709, 2007. compound autofluorescence, ex339/em460 nm, NADH buffer; active compounds read high; 1 = no-compound wells, NADH background;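 active = at 10 µM, mean starting fluorescence two-fold or more over control wells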;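 note: signal is the first read of a kinetic run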
NADH enzymes: inhibitors of PK/LDH coupling enzymes, profiling panel, artefact control, biochemical, MLSMR library; 65,000 compounds, 0.02% hits; IC50, µM (series often up to 10 µM); coupled PK/LDH NADH assays, four targets;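 active = single-dose screening hits from any of four coupled enzyme assays that gave an IC50 when retested across doses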;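 note: the DPM-DC format reads NADH fluorescence rather than 340 nm absorbance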
A340 absorber: compound light absorbance at 340 nm, profiling panel, artefact control, biochemical, MLSMR library, data from PS, PMK, MK assays. compound absorbance at 340 nm, fold over control. fold change at 10 µM. 65,000 tested, under 10 active. AID 708, 2007;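 active = at 10 µM dose, initial 340 nm absorbance at least 2 fold that of control wells; inactive = change under 2 fold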;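 note: initial absorbance extrapolated from kinetic A340 decline of NADH oxidation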
Spn DPM-DC inh: S. pneumoniae DPM-DC inhibitors, primary screen, biochemical, PK/LDH-coupled NADH fluorescence; purified DPM-DC; calls only at 10 µM; 65,000 compounds, 0.49% hits; AID 556, 2006;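 active = the 320 compounds with the highest percent inhibition in the single-dose primary screen, excluding strongly autofluorescent ones, cut at about 32% in these data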;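 note: kinetic rate of NADH fluorescence loss reporting ADP formed by the decarboxylase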
PMK inhibit: S. pneumoniae PMK inhibitors, primary screen, biochemical, mevalonate pathway, pilot trial included | phosphomevalonate kinase (Streptococcus pneumoniae D39) | purified PMK, PK/LDH-coupled NADH absorbance 340 nm | inhibition, % at 10 µM | 65,000 compounds, 0.49% hits | AID 539, 2006;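 active = top-ranked compounds by inhibition in the single 10 µM screen, taking a fixed number of the strongest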
Spn MK inh: S. pneumoniae MK inhibitors, primary screen, biochemical, PK/LDH-coupled NADH absorbance | mevalonate kinase [Streptococcus pneumoniae D39] | purified MK, PK/LDH-coupled NADH absorbance 340 nm | inhibition, % at 10 µM | 65,000 compounds, 0.48% hits | AID 555, 2006;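 active = ranked among the strongest by inhibition in the single 10 µM screen, a fixed top-ranked set picked for dose follow-up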
Numbers stand for hits.

For COc1ccccc1C(=O)N1CCN(c2ccccn2)CC1 the results were Fluor 339 460 inactive, NADH enzymes inactive, A340 absorber inactive, Spn DPM-DC inh inactive, PMK inhibit inactive and Spn MK inh inactive.
`Cc1oc2c(CN3CCOCC3)c(O)ccc2c(=O)c1-c1ccc(Br)cc1` gave Fluor 339 460 3.07, NADH enzymes inactive, A340 absorber inactive, PMK inhibit inactive and Spn MK inh inactive.
Screening O=C(Nc1ccc(N2CCOCC2)cc1)Nc1ccc2nc(-c3ccco3)c(-c3ccco3)nc2c1 returned Fluor 339 460 inactive, NADH enzymes inactive, A340 absorber inactive, Spn DPM-DC inh inactive, PMK inhibit inactive and Spn MK inh inactive.
CCOc1ccc2[nH]c(C)cc(=O)c2c1 was read as Fluor 339 460 inactive, NADH enzymes inactive, A340 absorber inactive, PMK inhibit inactive and Spn MK inh inactive.
`CCCCOc1nc2ccccc2nc1C(C#N)C(=O)NC1CCCCC1` (configuration not stated) gave Fluor 339 460 inactive, NADH enzymes inactive, A340 absorber inactive, Spn DPM-DC inh inactive, PMK inhibit inactive and Spn MK inh inactive.
`c1csc(-c2nc3ccccc3[nH]2)c1` gave Fluor 339 460 3.6, NADH enzymes inactive, A340 absorber inactive, PMK inhibit inactive and Spn MK inh inactive.
CCn1c(=N)c(C(N)=O)cc2c(=O)n3cccc(C)c3nc21 was read as Fluor 339 460 inactive, NADH enzymes inactive, A340 absorber inactive, PMK inhibit inactive and Spn MK inh inactive.
Screening COC(=O)c1ccc(Sc2ccc(C)cc2)c(N)c1 returned Fluor 339 460 3.1, NADH enzymes inactive, A340 absorber inactive, Spn DPM-DC inh inactive, PMK inhibit inactive and Spn MK inh inactive.
CCOc1ccc2[nH]c(=O)c(CN(CCO)C(=O)CC)cc2c1 was read as Fluor 339 460 3.1, NADH enzymes inactive, A340 absorber inactive, Spn DPM-DC inh inactive, PMK inhibit inactive and Spn MK inh inactive.
Cn1c(-c2ccc(N)cc2)nc2ccccc21 was read as Fluor 339 460 3.89, NADH enzymes inactive, A340 absorber inactive, Spn DPM-DC inh active, PMK inhibit inactive and Spn MK inh inactive.
COc1cccc(C2/C(=C(/O)c3ccncc3)C(=O)C(=O)N2CCCN2CCOCC2)c1OC (configuration not stated) was read as Fluor 339 460 inactive, NADH enzymes inactive, A340 absorber inactive, Spn DPM-DC inh inactive, PMK inhibit inactive and Spn MK inh inactive.
`CCCCNc1cc(NC(C)=O)cc2cc(OC)c(OC)cc12` gave Fluor 339 460 2.1, NADH enzymes inactive, A340 absorber inactive, PMK inhibit inactive and Spn MK inh inactive.
For CCOC(=O)C1=C(N)OC2=C(C(=O)CCC2)C1c1ccc(C)s1 (configuration not stated) the results were Fluor 339 460 inactive, NADH enzymes inactive, A340 absorber inactive, Spn DPM-DC inh inactive, PMK inhibit 37 and Spn MK inh inactive.
COC(=O)c1cc(Br)c(=O)n(CCC2=CCCCC2)c1 was read as Fluor 339 460 inactive, NADH enzymes inactive, A340 absorber inactive, Spn DPM-DC inh inactive, PMK inhibit inactive and Spn MK inh inactive.
For CCc1ccc(S(=O)(=O)NCc2cn3ccsc3n2)s1 the results were Fluor 339 460 inactive, NADH enzymes inactive, A340 absorber inactive, Spn DPM-DC inh active, PMK inhibit inactive and Spn MK inh inactive.
For CC(=O)Nc1ccc(S(=O)(=O)c2c(N)n(CCN3CCOCC3)c3nc4ccccc4nc23)cc1 the results were Fluor 339 460 2.27, NADH enzymes inactive, A340 absorber inactive, PMK inhibit inactive and Spn MK inh inactive.
Screening CC(=O)c1ccc(NS(=O)(=O)Cc2ccccc2)cc1 returned Fluor 339 460 inactive, NADH enzymes inactive, A340 absorber inactive, Spn DPM-DC inh inactive, PMK inhibit inactive and Spn MK inh inactive.
N#CCCn1c2ccccc2c2nc3ccccc3nc21 was read as Fluor 339 460 inactive, NADH enzymes inactive, A340 absorber inactive, Spn DPM-DC inh inactive, PMK inhibit inactive and Spn MK inh inactive.
For CCC(Sc1nccn1C)C(=O)Nc1nnc(C)s1 (configuration not stated) the results were Fluor 339 460 inactive, NADH enzymes inactive, A340 absorber inactive, Spn DPM-DC inh inactive, PMK inhibit inactive and Spn MK inh inactive.
For O=C(CCCSc1nc2ccccc2s1)NC1=NCCS1 the results were Fluor 339 460 inactive, NADH enzymes inactive, A340 absorber inactive, Spn DPM-DC inh inactive, PMK inhibit inactive and Spn MK inh inactive.
CC1CCCC(C)N1C(=O)CSc1nnc(CSc2ncccn2)n1C (configuration not stated) was read as Fluor 339 460 inactive, NADH enzymes inactive, A340 absorber inactive, Spn DPM-DC inh inactive, PMK inhibit inactive and Spn MK inh inactive.
Screening NC(N)=NC(=O)c1nc(Cl)c(N)nc1N returned Fluor 339 460 2, NADH enzymes inactive, A340 absorber inactive, Spn DPM-DC inh inactive, PMK inhibit inactive and Spn MK inh inactive.
Screening O=C(Cn1c(=O)c2c(ncn2Cc2ccccc2)n(Cc2ccccc2)c1=O)N1CCCC1 returned Fluor 339 460 inactive, NADH enzymes inactive, A340 absorber inactive, Spn DPM-DC inh inactive, PMK inhibit inactive and Spn MK inh inactive.
Screening O=C(Cc1ccccc1)Nc1ccc2oc(-c3cccnc3)nc2c1 returned Fluor 339 460 2.3, NADH enzymes inactive, A340 absorber inactive, PMK inhibit inactive and Spn MK inh inactive.
COC(=O)c1ccccc1NC(=O)n1cc(C)cn1 was read as Fluor 339 460 3.6, NADH enzymes inactive, A340 absorber inactive, PMK inhibit inactive and Spn MK inh inactive.
For CCN(CC)C(=O)C1CCCN(Cc2ccc(OC)c(C)c2)C1 (configuration not stated) the results were Fluor 339 460 inactive, NADH enzymes inactive, A340 absorber inactive, Spn DPM-DC inh inactive, PMK inhibit inactive and Spn MK inh 51.0.
Screening CCN(CC)CCOC(=O)c1cccc(Br)c1 returned Fluor 339 460 inactive, NADH enzymes inactive, A340 absorber inactive, Spn DPM-DC inh inactive and PMK inhibit inactive.
Screening O=C(NCc1cccnc1)C1CCN(S(=O)(=O)N2CCOCC2)CC1 returned Fluor 339 460 inactive, NADH enzymes inactive, A340 absorber inactive, Spn DPM-DC inh inactive, PMK inhibit inactive and Spn MK inh inactive.
`Cc1occc1-c1nnc(SCC(=O)NCc2ccco2)n1CC(C)C` gave Fluor 339 460 inactive, NADH enzymes inactive, A340 absorber inactive, Spn DPM-DC inh inactive, PMK inhibit inactive and Spn MK inh inactive.
